Among all 310,000 compounds or so, about 2,200 (0.71%) showed an effect of 50% or more. The effect is printed as a negative number. Many of the other results were omitted from the sample, so strong results are more common in it than they were.

This assay deals with human ether-à-go-go-related gene (hERG) potassium channel (human, UniProt Q12809). The experiment in a line: primary screen, population patch clamp on CHO cells stably expressing hERG; higher = less effect of the substance.
Chain of human ether-à-go-go-related gene (hERG) potassium channel (Q12809 whole entry, looked up): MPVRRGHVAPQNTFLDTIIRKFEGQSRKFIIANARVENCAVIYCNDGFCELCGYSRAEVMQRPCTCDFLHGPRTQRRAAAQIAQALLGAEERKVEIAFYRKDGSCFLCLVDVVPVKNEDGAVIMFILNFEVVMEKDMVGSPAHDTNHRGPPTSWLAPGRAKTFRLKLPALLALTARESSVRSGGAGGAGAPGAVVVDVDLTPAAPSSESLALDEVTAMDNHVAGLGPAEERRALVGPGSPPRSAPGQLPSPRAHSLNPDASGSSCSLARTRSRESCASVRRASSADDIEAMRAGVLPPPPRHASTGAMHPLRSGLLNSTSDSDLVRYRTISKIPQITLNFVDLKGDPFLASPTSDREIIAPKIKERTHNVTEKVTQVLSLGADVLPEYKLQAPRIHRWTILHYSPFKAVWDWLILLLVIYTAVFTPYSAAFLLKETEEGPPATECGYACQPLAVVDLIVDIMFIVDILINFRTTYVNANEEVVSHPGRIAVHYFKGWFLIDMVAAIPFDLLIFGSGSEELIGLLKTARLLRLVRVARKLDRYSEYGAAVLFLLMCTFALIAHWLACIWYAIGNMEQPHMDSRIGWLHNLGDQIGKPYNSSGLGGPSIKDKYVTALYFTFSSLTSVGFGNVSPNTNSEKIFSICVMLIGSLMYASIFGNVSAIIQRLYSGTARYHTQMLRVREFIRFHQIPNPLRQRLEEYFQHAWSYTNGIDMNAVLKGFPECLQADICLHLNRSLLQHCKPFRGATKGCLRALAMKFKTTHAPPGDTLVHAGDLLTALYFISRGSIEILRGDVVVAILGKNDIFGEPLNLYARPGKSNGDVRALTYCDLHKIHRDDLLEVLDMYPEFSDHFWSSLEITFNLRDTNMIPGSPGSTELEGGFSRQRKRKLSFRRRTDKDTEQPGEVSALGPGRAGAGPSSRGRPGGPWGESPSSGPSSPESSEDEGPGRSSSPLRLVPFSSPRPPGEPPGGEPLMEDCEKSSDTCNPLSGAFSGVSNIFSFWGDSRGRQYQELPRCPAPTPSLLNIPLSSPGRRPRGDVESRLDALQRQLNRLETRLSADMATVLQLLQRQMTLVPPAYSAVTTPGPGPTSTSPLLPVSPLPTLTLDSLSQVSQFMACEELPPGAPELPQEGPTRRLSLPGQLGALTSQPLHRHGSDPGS
For `Cc1nnc(SCc2nnc(-c3ccccc3Br)o2)s1`, the “hERG current change (%, negative = inhibition) at 1uM” value is reported as 18.8%.
Regarding `CCOC(=O)N1CCC(N2C(=O)c3ccccc3C2Nc2ccccc2C)CC1` (stereo not drawn), the “hERG current change (%, negative = inhibition) at 1uM” value is -8.54%.
In the case of `CSc1ccc(CN2CCC(n3nccc3NC(=O)c3ccccc3C)CC2)cc1`, the “hERG current change (%, negative = inhibition) at 1uM” value is given as -83.8%.
Under `Cl.Clc1ccc(SCCOCCN2CCc3ccccc3C2)cc1` stands 8.68%; under `NS(=O)(=O)c1ccc(CCNC(=O)CNC(=O)c2ccccc2F)cc1`, 11.3%; under `Fc1cccc(Cc2noc(CN3CCCCC3CCc3ccccn3)n2)c1` (stereo not drawn), 13.2%.
With `Cc1nc(NCc2ccco2)c2c3c(sc2n1)CCC3`, the “hERG current change (%, negative = inhibition) at 1uM” value is given as 2.14%.
On to `CSCCC(NS(=O)(=O)c1ccccc1F)C(=O)NCCCn1nc(C)cc1C` (stereo not drawn), for which the “hERG current change (%, negative = inhibition) at 1uM” value came to -1.95%.
Under `O=C(Cn1c(=O)cnc2ccccc21)N1CCN(S(=O)(=O)c2ccccc2Br)CC1` stands 36.9%.
Under `COc1ccc(/C=N/NC(=O)c2ccc(C)cc2)cc1CN1CCN(c2ccc(F)cc2)CC1` stands -27%.
Under `O=C1NC(=O)C(CCc2ccncc2)(C2CCCCC2)C(=O)N1` stands 11.2%; under `CN(CC#CCC(c1ccccc1)c1ccccc1)C(C)(C)C.Cl`, -56.4%.
`CN(C)C1=NC[C@H](Cc2ccccc2)N1CCCC1CCCCC1`: the “hERG current change (%, negative = inhibition) at 1uM” value worked out at -29.5%.
Under `O=C1c2ccccc2C(=O)c2c1cccc2N1CCCC1` stands 8.54%; under `O=C(CN1CCCC1)NN=C(c1ccccc1)c1ccccc1`, -49%.
Under `O=C(CCC(=O)N1CCOc2ccc(Cl)cc21)NCCCN1CCOCC1` stands 12.5%; under `CCCCCN1C=CC=C/C1=C\C=C(C#N)C#N`, -28.2%.
For `O=C(OCCN1C(=O)c2ccccc2C1=O)c1cccs1`, the “hERG current change (%, negative = inhibition) at 1uM” value came to 11.9%.
Under `COc1ccc2nc(C)cc(N3CCC(C(N)=O)CC3)c2c1` stands -2.62%; under `Cc1cccc(OCC(=O)N2CCN(S(C)(=O)=O)CC2)c1`, 9.87%; under `COc1ccc(CN2CCC(n3nccc3NC(=O)CCOc3ccccc3)CC2)cc1C`, -16.2%.
Under `Cc1ccc(CSc2ccc3nnc(-c4cccnc4)n3n2)cc1` stands -70.6%; under `CCN1CCN(C(=O)c2cc3cc([N+](=O)[O-])ccc3oc2=O)CC1`, -1.11%; under `O=C(NCCN1CCN(C(=O)c2cccs2)CC1)C(=O)Nc1ccc(Br)cc1`, -44.8%.
`COc1ccc(CC2(CO)CCN(Cc3cnn(-c4ccccc4OC)c3)CC2)cc1`: the “hERG current change (%, negative = inhibition) at 1uM” value turned out to be -48.4%.
Under `Cc1ccc(N2CC(O)Cn3c2nc2c3c(=O)n(C)c(=O)n2C)cc1` (stereo not drawn) stands 13.5%.
Under `N=c1c(C(=O)NC2CCCC2)cc2c(=O)n3ccccc3nc2n1CC1CCCO1` (stereo not drawn) stands -94.4%; under `O=[N+]([O-])c1cc2c(cc1CN1CCN(c3ccc(F)cc3)CC1)OCO2`, 7.89%; under `Cc1cccc(C)c1NC(=O)CCCSc1nnc(N)s1`, 8.09%.
Under `Fc1ccccc1CNc1ccc(Cl)c(Cl)c1` stands 11.7%; under `Cc1cccn2c(=O)c3cc(C(=O)NC4CCCC4)sc3nc12`, 2.15%; under `CCCCCCCCC[n+]1cccc2c3ccccc3ccc21.[Br-]`, -91.7%.
`Cc1cccc(CS(=O)(=O)Cc2ccc(C(=O)N3CCC4(CC3)OCCO4)o2)c1`: the “hERG current change (%, negative = inhibition) at 1uM” value is recorded as 10%.
Under `CCOC(=O)Cc1[nH]nc2c1C(c1cc(OC)ccc1OC)C(C#N)=C(N)O2` (stereo not drawn) stands 14.9%; under `CCN1CCN(c2ccc(S(=O)(=O)N3CCCCC3)cc2NC(=O)c2ccccc2)CC1`, -15.6%; under `CCn1cc(/C=C/C(=O)Nc2c(C)nn(Cc3ccccc3C)c2C)cn1`, 15.5%.
Under `CC(C)Cn1c(SCC(=O)N2CCN(C(=O)c3ccco3)CC2)nc2ccccc2c1=O` stands -42.9%; under `CC(Cc1ccccc1)NCC(=O)Nc1cc(N(C)C)nc2ccccc12.O=C(O)C(=O)O` (stereo not drawn), -73.5%.
Under `Cc1sc2ncnc(N3CCC(C(=O)N(C)CC(=O)Nc4ccccc4Cl)CC3)c2c1C` stands -30%; under `Cc1nonc1OCCN1CCN(c2ccc([N+](=O)[O-])cc2)CC1`, -100%; under `COc1cc(SC)ccc1C(=O)OCC(=O)NC1CCCC1`, 9.49%.
With `N#C/C(=C/c1ccc(Cl)cc1)NC(=O)c1ccccc1`, the “hERG current change (%, negative = inhibition) at 1uM” value is recorded as 12.2%.
Under `CCOc1ccc(NC(=S)N(CCc2c(C)[nH]c3ccccc23)Cc2cccnc2)cc1` stands -4.48%; under `COc1ccc(CN(C(=O)CN2C(=O)c3ccccc3S2(=O)=O)C(C(=O)NCC2CCCO2)c2ccco2)cc1` (stereo not drawn), -2.31%.
For the compound `CCOc1ccc(N2C(=O)c3cccnc3C2Nc2ccc(OC)cc2)cc1` (stereo not drawn), the “hERG current change (%, negative = inhibition) at 1uM” value came to 1.01%.
For `CN1CCN(CC(=O)Nc2ccc([N+](=O)[O-])cc2Br)CC1`, the “hERG current change (%, negative = inhibition) at 1uM” value is listed as -55.8%.
Under `CCN(CC)c1ccc(/C=N/NC(=S)NC)c(O)c1` stands 4.81%.
As to `COc1ccc(C)cc1S(=O)(=O)NCC(c1ccc2c(c1)OCO2)N1CCN(C)CC1` (stereo not drawn), the “hERG current change (%, negative = inhibition) at 1uM” value is -54.9%.
Under `CC(C)C[C@@H](COc1ccccc1)N1CCN(CCc2ccccc2)CCC1=O` stands -61.7%.
Turning to `COc1ccc(OC)c(CN2CCN(CC(=O)Nc3ccccc3C(=O)NC3CC3)CC2)c1`, the “hERG current change (%, negative = inhibition) at 1uM” value is -87.6%.
With `Cc1cc(=S)[nH]c2c(C)cccc12`, the “hERG current change (%, negative = inhibition) at 1uM” value amounted to 15.9%.
Under `CCOC(=O)Cc1csc(NC(=O)CSc2nnnn2-c2ccc(C)c(C)c2)n1` stands 10%.
Under `CC(NC(=O)CSc1nc2ccccc2c(=O)n1CCCO)c1ccccc1` (stereo not drawn) stands -0.931%; under `Cc1cc(C)n(CCN(C)C(=O)C2CCC(=O)N(CCN3CCOCC3)C2)n1` (stereo not drawn), 16.1%; under `O=C(O)C(=O)O.c1ccc(-c2ccc(OCCCNC3CCCC3)cc2)cc1`, -54.9%.
Under `CCCCN(C)C(=S)Nc1ccc2nc(N3CCN(CC)CC3)cc(C)c2c1` stands -46.4%; under `O=C(O)c1ccc2c(=O)[nH]c(CN3CCOCC3)nc2c1`, 15.6%; under `C[C@H](NC(=O)c1nc[nH]c1C(=O)N[C@@H](CCCCNC(=O)OC(C)(C)C)C(=O)OC(C)(C)C)c1ccccc1`, 19.1%.
With `Cc1ccc(C)c(N/C(N)=N/c2nc(C)cc(C)n2)c1`, the “hERG current change (%, negative = inhibition) at 1uM” value came out at -8.3%.
Under `COc1cc(C(=O)Nc2ccc(C)cc2)c2ccccc2n1` stands 7.49%; under `C/C(=N/NC(=O)c1ccc(C)nc1)c1ccc2c(c1)CCCC2`, -4.02%.
Under `O=C(Oc1ccc2ccccc2c1)c1ccco1` stands -0.657%; under `O=C1CC(c2ccc(S(=O)(=O)NC3CC3)cc2)CN1` (stereo not drawn), 2.43%; under `Cc1c(Cl)c([N+](=O)[O-])nn1CCCC(=O)Nc1cc(Cl)ccc1Cl`, -10.9%.
Under `COc1ccccc1S(=O)(=O)Cc1ccc(C(=O)NCCN2CCCCCC2)o1` stands 9.15%; under `C#CC[N+]1(CC#Cc2ccc(C)cc2)CCCCC1.[Br-]`, 2.2%; under `O=S(=O)(Nc1cc(S(=O)(=O)N2CCOCC2)ccc1N1CCOCC1)c1ccc2c(c1)OCCO2`, 28.4%.
`Cc1ccccc1OCC(O)CN1CCN(CC(O)COc2ccccc2C)C(C)C1.O=C(O)C(=O)O` (stereo not drawn): the “hERG current change (%, negative = inhibition) at 1uM” value was determined as -29%.
Under `Cc1ccc(C(=O)Oc2ccc(Cl)c3cccnc23)cc1[N+](=O)[O-]` stands 15%.
For `CCCn1c(N)c(C(=O)CN(C)CC(=O)Nc2ccc(F)cc2)c(=O)[nH]c1=O`, the “hERG current change (%, negative = inhibition) at 1uM” value is on record as -20%.
On to `O=c1c2c3c(sc2n(CCN2CCCCC2)c(=O)n1Cc1ccco1)CCCCC3`, for which the “hERG current change (%, negative = inhibition) at 1uM” value is recorded as 3.26%.
Under `Cc1ccc(-n2ccnc2SCC(=O)N(CC(C)C)C2CCS(=O)(=O)C2)c(C)c1` (stereo not drawn) stands -3.07%.
Under `COC(=O)c1cc(NC(=O)C2(S(=O)(=O)c3ccc(C)cc3)CC2)cc(C(=O)OC)c1` stands 0.157%; under `CSc1nnc2c3cc(F)ccc3n(Cc3ccccc3)c2n1`, 7.64%.
Under `CCOC(=O)C1CCN(C(=O)N(CC)CC)CC1` stands 3.77%; under `CCN(CC(=O)NCc1cccs1)C(=O)COc1cccc(C(F)(F)F)c1`, -7.5%; under `CS(=O)(=O)Nc1ccc(C(=O)Nc2ccccc2C(=O)NCc2ccco2)cc1`, -58%.
With `CCOC(=O)C1(CCCc2ccccc2)CCN(C2CCC2)CC1`, the “hERG current change (%, negative = inhibition) at 1uM” value was -57.1%.
Under `CC(C)=CCCC(C)CN1CCC(n2nccc2NC(=O)c2ccccc2)CC1` (stereo not drawn) stands -52.2%; under `COC(=O)C(C(=O)Nc1cccc(Cl)c1C)C1CCCC1` (stereo not drawn), 5.04%.
Under `CCC(=O)c1ccc(N2CCN(C(=O)c3ccc(F)cc3)CC2)c(F)c1` stands -10.2%; under `Cc1ccc(CNS(=O)(=O)c2ccc3c(c2)N(C)CCO3)cc1`, 17.8%; under `CCN(CC(=O)Nc1ccc(NC(C)=O)cc1)C(=O)CSc1nnc(-c2ccco2)n1CC`, 16.2%.
Under `COc1ccccc1Nc1nc(N)nc(CN2CCc3ccccc3C2)n1` stands -2.7%.
Regarding `COc1ccccc1C(=O)Nc1ccnn1C1CCN(Cc2cnn(C)c2C)CC1`, the “hERG current change (%, negative = inhibition) at 1uM” value is -28.8%.
For `CCOC(=O)N1CCN(c2ccnc3cc(Cl)ccc23)CC1`, the “hERG current change (%, negative = inhibition) at 1uM” value is on record as -36.7%.
Under `O=C(CCN1C(=O)C2C3C=CC(C3)C2C1=O)N1CCN(c2ccc(F)cc2)CC1` (stereo not drawn) stands -5.37%.

For the origin of these results see publication PMC4336329 (PLoS ONE, 2015).
